# Reference: PubChem BioAssay (EPA / NIEHS)
# Records with an inconclusive call do not appear. Activity calls are given as the source filed them. The calls were made as follows: active = hit-call score of the fitted dose curve at least 0.9, where 1 is the maximum; inconclusive = response in the unintended direction; inactive = score below 0.9.
# Experiment: Tanguay_ZF_120hpf_JAW_legacy: (Legacy) Oregon State University Tanguay Lab 120 Hour Post-fertilization zebrafish Assay for Jaw Malformation (AID 2283638);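 as to AC50: active means more embryos with jaw malformation than DMSO controls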
# Description: Tanguay_ZF_120hpf_legacy is a whole embryo, multiplexed endpoint assay using zebrafish larvae exposed for 120 hours post fertilization on a 96-well plate.Tanguay_ZF_120hpf_JAW_legacy is one of one assay component(s) measured or calculated from the Tanguay_ZF_120hpf_legacy assay. It is designed to make measurements of zebrafish development as detected with brightfield microscopy of developing zebrafish embryos.Data from the assay component Tanguay_ZF_120hpf_JAW_legacy was analyzed into 1 assay endpoints. This assay endpoint, Tanguay_ZF_120hpf_JAW_legacy, was analyzed in the positive analysis fitting direction relative to DMSO as the negative control and baseline of activity. Using a type of morphology reporter, gain-of-signal activity can be used to understand changes in developmentals as they relate to the whole embryo. To generalize the intended target to other relatable targets, this assay endpoint is annotated to the zebrafish development intended target family, where the subfamily is embryonic jaw development.
# Zebrafish husbandry: Tropical 5D wild-type adult zebrafish were housed in at an approximate density of 1000 per 100 gallon tank at the Sinnhuber Aquatic Research Laboratory, Oregon State University, Corvallis, OR. Each tank was kept at standard laboratory conditions of 28C on a 14-h light/10-h dark photoperiod in fish water consisting of reverse osmosis water supplemented with a commercially available salt (Instant Ocean). Spawning funnels were placed into the tanks the night prior, and embryos were collected and staged. To increase bioavailability, the chorion was enzymatically removed using pronase (63.6mg/ml, >/= 3.5U/mg, Sigma-Aldrich: P5147) at 4 hours post fertilization (hpf) using a custom automated dechorionator.Chemical exposures: Six hpf dechorionated embryos were placed 1 embryo per well in a 96-well plate prefilled with 90 ul of EM using automated embryo placement systems (AEPS). Ten microliters of each row of dilution plate 2 was added to 2 exposure plates. The final DMSO concentration used was 0.64% (vol/vol). Thirty-two embryos were also exposed to 5uM trimethyltin chloride (positive control). Plates were sealed to prevent evaporation and foil covered to reduce light exposure and kept in a 28C incubator. Embryos were statically exposed until 120 hpf. At 24 hpf, embryos were assessed for photomotor response using a custom photomotor response analysis tool (PRAT) and for developmental toxicity endpoints (MO24: mortality at 24 hpf, DP: developmental progression, SM: spontaneous movement, and NC: notochord distortion). At 120 hpf, locomotor activity was measured using Viewpoint Zebralab and assessed for 18 endpoints. Zebrafish acquisition and analysis program (ZAAP), a custom program designed to inventory, acquire, and manage zebrafish data, was used to collect developmental endpoints as either present or absent (i.e., binary responses were recorded). If mortality occurred for an embryo (at either 24 or 120 hpf), the non-mortality endpoints were not measured.
Structure (SMILES),outcome,AC50
O=[N+]([O-])c1cc(C(F)(F)F)c(Cl)c([N+](=O)[O-])c1Nc1ncc(C(F)(F)F)cc1Cl,inactive,–
CNc1cnn(-c2cccc(C(F)(F)F)c2)c(=O)c1Cl,inactive,–
Cc1cc(C2CC2)nc(Nc2ccccc2)n1,inactive,–
CCOP(=O)(NC(C)C)Oc1ccc(SC)c(C)c1 (stereo not given),–,21.6 µM (active)
CON=C(C(=O)OC)c1ccccc1CON=C(C)c1cccc(C(F)(F)F)c1,–,5.3 µM (active)
CNC(=O)ON=C(SC)C(=O)N(C)C,inactive,–
O=c1ccc(=O)[nH][nH]1,inactive,–
CN(C)NC(=O)CCC(=O)O,inactive,–
COP(=O)(OC)SCn1c(=O)oc2cc(Cl)cnc21,–,15.9 µM (active)
C[N+]1(C)CCCCC1,inactive,–
COc1cc(OC)nc(Sc2cccc(Cl)c2C(=O)O)n1,inactive,–
C#CC(C)(C)NC(=O)c1cc(Cl)cc(Cl)c1,inactive,–
COc1cccc(C(=O)NN(C(=O)c2cc(C)cc(C)c2)C(C)(C)C)c1C,inactive,–
CC(C)=CC1C(C(=O)OCN2C(=O)C3=C(CCCC3)C2=O)C1(C)C (stereo not given),inactive,–
CCOP(=S)(Oc1cnc(C(C)(C)C)nc1)OC(C)C (stereo not given),inactive,–
CCCSP(=O)(OCC)Oc1ccc(Br)cc1Cl (stereo not given),inactive,–
Nc1nc(N)nc(NC2CC2)n1,inactive,–
CCCCOC(=O)c1ccccc1C(=O)O,inactive,–
CCCSP(=O)(OCC)SCCC,inactive,–
C#CCC1=C(C)C(OC(=O)C2C(C=C(C)C)C2(C)C)CC1=O (stereo not given),inactive,–

Structure (SMILES),outcome,AC50
CCOP(=O)(SC(C)CC)N1CCSC1=O (stereo not given),inactive,–
CC(C1CC1)C(O)(Cn1cncn1)c1ccc(Cl)cc1 (stereo not given),–,24.7 µM (active)
CCOP(=S)(OCC)OC(Cl)C(Cl)(Cl)Cl (stereo not given),inactive,–
CCOC(=O)CC(SP(=O)(OC)OC)C(=O)OCC (stereo not given),inactive,–
CC[C@H](C)[C@H]1O[C@]2(C=C[C@@H]1C)C[C@@H]1C[C@@H](C/C=C(\C)[C@@H](O[C@H]3C[C@H](OC)[C@@H](O[C@H]4C[C@H](OC)[C@@H](NC)[C@H](C)O4)[C@H](C)O3)[C@@H](C)/C=C/C=C3\CO[C@@H]4[C@H](O)C(C)=C[C@@H](C(=O)O1)[C@]34O)O2,inactive,–
CCOP(=S)(OCC)Oc1ccc2c(C)c(Cl)c(=O)oc2c1,inactive,–
CSc1nc(NC(C)C)nc(NC(C)C)n1,inactive,–
CNC(=O)Oc1cccc2c1OC(C)(C)O2,inactive,–
CC1=NNC(=O)N(/N=C/c2cccnc2)C1,inactive,–
Nc1c(Cl)cc([N+](=O)[O-])cc1Cl,–,31.4 µM (active)
CCC(CC)Nc1c([N+](=O)[O-])cc(C)c(C)c1[N+](=O)[O-],inactive,–
FC(F)C(F)(F)OCC(Cn1cncn1)c1ccc(Cl)cc1Cl (stereo not given),–,11.7 µM (active)
CC(Oc1cccc(Cl)c1)C(=O)O (stereo not given),inactive,–
COP(=O)(OC)OC(Br)C(Cl)(Cl)Br (stereo not given),inactive,–
CCOP(=O)(OCC)Oc1cc(C)nc(C(C)C)n1,inactive,–
CN(C)[C@@H]1C(=O)C(C(N)=O)=C(O)[C@@]2(O)C(=O)C3=C(O)c4c(O)cccc4[C@@](C)(O)[C@H]3[C@H](O)[C@@H]12,inactive,–
CCOP(=S)(OCC)SCCSCC,inactive,–
CC(COc1ccc(Oc2ccccc2)cc1)Oc1ccccn1 (stereo not given),inactive,–
CSC1=N[C@@](C)(c2ccccc2)C(=O)N1Nc1ccccc1,inactive,–
CCOP(=S)(OCC)Oc1ccc([N+](=O)[O-])cc1,inactive,–
